{"source": "PubChem BioAssay AID624351", "about": "(Southern Research Specialized Biocontainment Screening …, 2012)", "note": "Out of some 2,400 compounds screened, about 1,400 (58%) were called active.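 How the source made its calls: active means inhibition of 30% or more at any tested dose; inconclusive means primary hits over the limit that were never retested; inactive means the rest.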 The set was probably picked from earlier hits. Some of the results follow."}
{"assay": "ADP Hunter readout inhibition without MgcRacGAP – biochemical, coupled enzyme counter-screen, artefact control for MgcRacGAP inhibitor project, dose response (AID 624351);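 further: signal is the ADP detection kit reading of free GDP without any GAP enzyme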", "conditions": "fluorescence, no MgcRacGAP; series mostly up to 80 µM"}
{"smiles": "c1coc(CSSCc2ccco2)c1", "IC50": "inactive"}
{"smiles": "C/C(=N/Nc1ccc(C(=O)O)cc1)c1ccc2c(c1)Nc1ccccc1S2", "IC50": "51.3 µM (active)"}
{"smiles": "CCCCn1c(=S)[nH]c2c(=O)n(C)c(=O)n(C)c21", "IC50": "15.6 µM (active)"}
{"smiles": "CCN(CC)CCC(=O)N1C/C(=C/c2ccccc2)C(=O)/C(=C\\c2ccccc2)C1", "IC50": "inactive"}
{"smiles": "Clc1ccccc1-c1nc(/C=N/N2CCOCC2)c2ccccn12", "IC50": "44 µM (active)"}
{"smiles": "COc1ccc(N2CCN(C(=O)c3ccc(CS(=O)c4cccc(Cl)c4)o3)CC2)cc1", "note": "(stereo not drawn)", "IC50": "inactive"}
{"smiles": "CCN(C=NC1=NN(c2cccc(C(F)(F)F)c2)CC1)CC", "IC50": "33 µM (active)"}
{"smiles": "CCOC(=O)C1(C)C=C(Nc2ccc(O)cc2)C(=O)N1c1ccc(O)cc1", "note": "(stereo not drawn)", "IC50": "19.6 µM (active)"}
{"smiles": "CCOc1cc(CN2CCN(C(=O)CC(C)C)CC2)ccc1OC", "IC50": "inactive"}
{"smiles": "CN(C)c1ccc(NC2=C([N+](=O)[O-])CS(=O)(=O)C2)cc1", "IC50": "51.3 µM (active)"}
{"smiles": "CS(=O)(=O)N1CCN(C2C3CC4CC(C3)CC2C4)CC1", "note": "(stereo not drawn)", "IC50": "inactive"}
{"smiles": "S=c1[nH]nc2ccccn12", "IC50": "24 µM (active)"}
{"smiles": "COc1cc(/C=N/NC(=O)c2c(-c3ccccc3)noc2C)ccc1O", "IC50": "50.7 µM (active)"}
{"smiles": "COc1ccc(-c2cnnc(N/N=C/c3ccc(O)c(O)c3)n2)cc1", "IC50": "73.9 µM (active)"}
{"smiles": "CC(=O)Nc1ccc2sn(-c3ccccc3)c(=O)c2c1", "IC50": "inactive"}
{"smiles": "COc1ccc(N=Nc2cc(OC)c(N)cc2OC)cc1", "IC50": "39.2 µM (active)"}
{"smiles": "O=C(CSc1nnc(C2CC2)n1C1CC1)N1CCN(c2ccc(O)cc2)CC1", "IC50": "45.6 µM (active)"}
{"smiles": "O=C1CSC(=Nc2ccc(O)cc2)N1", "IC50": "42 µM (active)"}
{"smiles": "Oc1ccc(NCc2ccc(OCc3ccccc3)cc2)cc1", "IC50": "inactive"}
{"smiles": "O=C1NN(c2ccc(Br)cc2)C(=O)/C1=C\\c1ccc(O)cc1O", "IC50": "inactive"}
{"smiles": "Cn1c(=O)[nH]c(=O)c2c1[nH]c(=S)n2CCCc1ccccc1", "IC50": "15.2 µM (active)"}
{"smiles": "CC1CN(CCCCOc2ccc(Cl)c3ccccc23)CC(C)O1", "note": "(stereo not drawn)", "IC50": "inactive"}
{"smiles": "CC(C)NCC#CCOc1ccc(Cl)cc1", "IC50": "inactive"}
{"smiles": "O=c1c2ccccc2sn1-c1ccccc1F", "IC50": "inactive"}
{"smiles": "COC(=O)c1c(NC(=O)CCNCc2ccco2)sc2c1CCC2", "IC50": "inactive"}
{"smiles": "CN1C(=O)C2C(c3ccc(N(C)C)cc3)=NN(Cc3ccccc3)C2C1=O", "note": "(stereo not drawn)", "IC50": "46.5 µM (active)"}
{"smiles": "CN(C)C=Nc1ccc2nc3c(cc2c1)[nH]c1ccccc13", "IC50": "inactive"}
{"smiles": "C/C(CC(=O)Nc1ccc(N(C)C)cc1)=N\\NC(=O)c1ccc(F)cc1", "IC50": "46.5 µM (active)"}
{"smiles": "CSc1ccccc1NC(=O)CNCCCN1CCOCC1", "IC50": "inactive"}
{"smiles": "COc1ccc(NC2CCCN(C(=O)CCc3cccc(F)c3)C2)cc1", "note": "(stereo not drawn)", "IC50": "72.9 µM (active)"}
{"smiles": "CC(=O)N1CCN(c2ccc(NCc3ccccc3)cc2)CC1", "IC50": "8.44 µM (active)"}
{"smiles": "COc1ccccc1CNC(=O)C[C@@H]1C[C@H]2c3cc(N(C)C)ccc3O[C@H]2[C@H](CO)O1", "IC50": "inactive"}
{"smiles": "CCN1CCN(CCOc2ccccc2OCc2ccccc2)CC1", "IC50": "inactive"}
{"smiles": "CC(=O)N1CCN(c2ccc(NCc3ccco3)cc2)CC1", "IC50": "13.1 µM (active)"}
{"smiles": "c1ccc(Nc2cc(Nc3ccccc3)[nH]n2)cc1", "IC50": "57.9 µM (active)"}
{"smiles": "CCOc1cccc2cc(C(=O)Oc3ccc(OC)cc3)c(=O)oc12", "IC50": "inactive"}
{"smiles": "COc1cc(CN2CCC(C(=O)N3CCN(c4ccccc4F)CC3)CC2)ccc1O", "IC50": "inactive"}
{"smiles": "COc1cc(C2NC(=O)C(C#N)=C(Nc3cccc(C)c3)S2)ccc1O", "note": "(stereo not drawn)", "IC50": "inactive"}
{"smiles": "Fc1ccccc1Nc1n[nH]c(=S)s1", "IC50": "47.7 µM (active)"}
{"smiles": "Cc1cc(-c2n[nH]c(=S)n2/N=C/c2ccccc2[N+](=O)[O-])n[nH]1", "IC50": "83.5 µM (active)"}
{"smiles": "C=CCN(CC=C)C(=O)C1CCN(Cc2ccc(OCc3ccccc3)cc2)CC1", "IC50": "inactive"}
{"smiles": "CN(C)c1ccc(-n2cccc2/C=C/[N+](=O)[O-])cc1", "IC50": "inactive"}
{"smiles": "Cc1ccc(/C=[N+](\\[O-])c2ccc(N(C)C)cc2)c2nsnc12", "IC50": "16.1 µM (active)"}
{"smiles": "Cc1cc(/C=C2\\SC(=S)NC2=O)c(C)[nH]1", "IC50": "inactive"}
{"smiles": "Cc1cc(C)c(S(=O)(=O)Nc2ccc(N(C)C)cc2)c(C)c1-n1cnnn1", "IC50": "44.4 µM (active)"}
{"smiles": "Cc1ccc(/C=N/n2c(-c3cccnc3)n[nH]c2=S)s1", "IC50": "43.8 µM (active)"}
{"smiles": "C=C1CC(C(=O)N/N=C/c2ccc(O)cc2)C1", "IC50": "45.9 µM (active)"}
{"smiles": "Cc1ccc2c(C)nc(/N=C(\\N)NC(=O)N3c4ccccc4Sc4ccccc43)nc2c1", "IC50": "inactive"}
{"smiles": "Nc1ccc2ccc(O)cc2c1", "IC50": "31.5 µM (active)"}
{"smiles": "CCCCCCCCCCCCCCCC(O)C[N+](C)(C)CCO", "note": "(stereo not drawn)", "IC50": "inactive"}
{"smiles": "COc1cc(CN2CCN(C(=O)c3cccc4ccccc34)CC2)cc(OC)c1OC", "IC50": "inactive"}
{"smiles": "Oc1ccc(NCc2ccccc2OCc2ccccc2F)cc1", "IC50": "inactive"}
{"smiles": "CCN1CCN(CC(=O)Nc2ccc(C)c(Br)c2)CC1", "IC50": "inactive"}
{"smiles": "COc1ccc(S(=O)(=O)N2CCC(N3CCN(Cc4ccccc4)CC3)CC2)cc1", "IC50": "inactive"}
{"smiles": "Cc1cc(O)c(C)c(O)c1/C=N/NC(=O)c1cccnc1", "IC50": "77.5 µM (active)"}
{"smiles": "CCCN1C(=O)S/C(=C/c2ccc(N3CCOCC3)o2)C1=O", "IC50": "inactive"}
{"smiles": "N#Cc1ccc(OCC(=O)Nc2ccc(N3CCCC3)cc2)cc1", "IC50": "inactive"}
{"smiles": "Oc1ccc(Cl)cc1C=Nc1ccc2c3c(cccc13)CC2", "IC50": "14.8 µM (active)"}
{"smiles": "Oc1ccc(/C=N/Nc2nn3cnnc3c3ccccc23)cc1", "IC50": "23.3 µM (active)"}
{"smiles": "COc1cccc(Oc2cn[nH]c2-c2ccc(O)cc2O)c1", "IC50": "52.5 µM (active)"}
{"smiles": "O=C(c1ccc(Cl)c(S(=O)(=O)N2CCCCCC2)c1)N1CCN(c2ccc(O)cc2)CC1", "IC50": "34.3 µM (active)"}
{"smiles": "CSc1nc(/C=C2\\C=Nc3ccccc32)c(O)n1C", "IC50": "45.4 µM (active)"}
{"smiles": "COc1cc(/C=C(\\C#N)C(=O)c2c[nH]c3ccccc23)cc(OC)c1O", "IC50": "51.3 µM (active)"}
{"smiles": "CCC1(c2ccccc2)NC(=O)N(CC(=O)Nc2ccc(N3CCCC3)cc2C)C1=O", "note": "(stereo not drawn)", "IC50": "inactive"}
{"smiles": "COc1ccccc1CNCC(=O)Nc1ccccc1-n1cccc1", "IC50": "inactive"}
{"smiles": "CCOC(=O)c1c(N)sc2c(O)c(Br)ccc12", "IC50": "58.1 µM (active)"}
{"smiles": "COc1ccc(CN2CCN(C(C)C(=O)N(C)Cc3cccc(F)c3)CC2)cc1OC", "note": "(stereo not drawn)", "IC50": "inactive"}
{"smiles": "COc1cc2c(cc1NC(=S)Nc1cccc3ccccc13)oc1ccccc12", "IC50": "36.9 µM (active)"}
{"smiles": "O=C1/C(=C/c2ccccc2[N+](=O)[O-])COc2ccccc21", "IC50": "inactive"}
{"smiles": "COc1cc(CN2CCC(C(=O)NC3CCCC3)CC2)cc(Br)c1O", "IC50": "inactive"}
{"smiles": "COc1ccc(N2CCCC2)c(NC(=O)c2ccc([N+](=O)[O-])o2)c1", "IC50": "inactive"}
{"smiles": "COc1ccccc1NC(=O)NNC(=O)c1ccc2ccccc2c1O", "IC50": "inactive"}
{"smiles": "Cc1ccc(S(=O)(=O)c2cc(Nc3ccccc3)ccc2O)cc1", "IC50": "68 µM (active)"}
{"smiles": "CCCCN(C)C(=O)C1CCN(Cc2cccc(OCc3ccccc3)c2)CC1", "IC50": "inactive"}
{"smiles": "Cc1cc(C)cc(-n2c3nc4ccccc4nc3c3c(=O)n(Cc4ccco4)cnc32)c1", "IC50": "inactive"}
{"smiles": "Cc1cc(C)c(OCC(O)CN2CCN(C(=O)c3ccccc3)CC2)c(C)c1", "note": "(stereo not drawn)", "IC50": "inactive"}
{"smiles": "O=C(CN1CCN(c2ccccn2)CC1)Nc1ccc(F)cc1", "IC50": "inactive"}
{"smiles": "O=C(O)c1ccc(N/N=C/c2c[nH]c3ccccc23)cc1", "IC50": "47.5 µM (active)"}
{"smiles": "CN(C)c1ccc(NC(=O)COC(=O)CNC(=O)c2cccs2)cc1", "IC50": "55.7 µM (active)"}
{"smiles": "CCOC(=O)C1=C(C)Nc2ccc(C)cc2S1", "IC50": "79 µM (active)"}
{"smiles": "N#CC1=C(S)N(c2ccc(F)cc2)C(c2ccco2)NC1=O", "note": "(stereo not drawn)", "IC50": "inactive"}
{"smiles": "Cc1nc2ccc(C(=O)Nc3ccc(N(C)C)cc3)cc2s1", "IC50": "58.9 µM (active)"}
{"smiles": "COc1ccc2c(-c3ccccc3)cc(N3CCOCC3)nc2c1", "IC50": "inactive"}
{"smiles": "Oc1ccc(/C=N/NC(=S)Nc2cccnc2)c(O)c1", "IC50": "37.9 µM (active)"}
{"smiles": "CCc1cc(/C(Cc2csc(C)n2)=N/O)c(O)cc1O", "IC50": "33.2 µM (active)"}
{"smiles": "CC(=O)Nc1ccc(NC(=O)C(C)OC(=O)COc2ccc(Nc3ccccc3)cc2)cc1", "note": "(stereo not drawn)", "IC50": "inactive"}
{"smiles": "Cc1ccccc1N1C(S)=C(C#N)C(=O)NC12CCCCC2", "IC50": "inactive"}
{"smiles": "COc1ccc(/C=N/n2c(-c3n[nH]c4c3CCC4)n[nH]c2=S)c(OC)c1OC", "IC50": "65.7 µM (active)"}
{"smiles": "COc1ccc(-n2cccc2/C=C/[N+](=O)[O-])cc1", "IC50": "inactive"}
{"smiles": "COc1ccc(N2CCN(C(=O)c3ccc(Br)o3)CC2)cc1", "IC50": "inactive"}
{"smiles": "CCOc1cc(/C=C2\\C(=O)N(Cc3ccco3)C(C)=C2C(=O)OC)ccc1O", "IC50": "68.7 µM (active)"}
{"smiles": "CC[n+]1c(/C=C2\\Sc3ccccc3N2C)ccc2cccc(C)c21", "IC50": "inactive"}
{"smiles": "Cc1cc(-c2n[nH]c(=S)n2/N=C/c2sccc2C)n[nH]1", "IC50": "62.4 µM (active)"}
{"smiles": "COc1ccc(/C=N/NC(=O)CN2CCCCCCC2)c(C)c1C", "IC50": "inactive"}
{"smiles": "CCOC(=O)c1oc2cc(O)cc(C)c2c1C", "IC50": "54.1 µM (active)"}
{"smiles": "COc1cc(/C=N/Nc2ccccn2)cc(OC)c1O", "IC50": "28.6 µM (active)"}
{"smiles": "COc1cc(C(=S)NCc2ccccc2)cc(Br)c1O", "IC50": "inactive"}
{"smiles": "COc1ccc(N2CCN(C(c3cccs3)C(C)NC(=O)c3ccco3)CC2)cc1", "note": "(stereo not drawn)", "IC50": "inactive"}
{"smiles": "COc1cccc2[nH]c(C(=O)NN)c(N)c12", "IC50": "inactive"}
{"smiles": "CC[N+](CC)(CC)CCCCOc1ccc2c(c1)C(=O)c1cc(OCCCC[N+](CC)(CC)CC)ccc1-2", "IC50": "inactive"}
{"smiles": "Cc1cc(Br)cc(C=Nc2ccc(N3CCOCC3)cc2)c1O", "IC50": "14.7 µM (active)"}
{"smiles": "Cc1ccc(C2=NOC(=O)/C2=C\\c2ccc(C)o2)cc1", "IC50": "inactive"}
{"smiles": "CCOC(=O)COc1ccc2c(c1)C(=O)CC1(CCCCC1)O2", "IC50": "inactive"}
{"smiles": "O=C1CCN(c2ccccc2)N1", "IC50": "inactive"}
{"smiles": "O=C1c2cccc(NCCCNCCO)c2C(=O)c2cccc(NCCCNCCO)c21", "IC50": "inactive"}
{"smiles": "Oc1ccc(Br)cc1C=Nc1ccc2c3c(cccc13)CC2", "IC50": "79.9 µM (active)"}
{"smiles": "CCOc1cc(NC(=O)c2ccccc2C(=O)O)c(OCC)cc1NC(=O)c1ccccc1F", "IC50": "65.3 µM (active)"}
{"smiles": "C[n+]1c2cc(N)ccc2cc2ccc(N)cc21", "IC50": "inactive"}
